From ChEMBL document CHEMBL1961873, “Compounds: GSK PKIS; Assays: Nanosyn kinase panel” (2012) come the findings set out here.

“And” between values parts separate entries of the source, which are not always exact repeats. Equal values may be shown once.

A word on the inhibition: it is the drop in the measured response relative to a control, in per cent.

The target of assay [1] is Dual specificity protein kinase CLK3 (Homo sapiens) (UniProt P49761). As to conditions: at 1 µM.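 Further: each value is the mean inhibition of CLK3.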
Dual specificity protein kinase CLK3 (Homo sapiens), sequence (P49761 whole entry, looked up): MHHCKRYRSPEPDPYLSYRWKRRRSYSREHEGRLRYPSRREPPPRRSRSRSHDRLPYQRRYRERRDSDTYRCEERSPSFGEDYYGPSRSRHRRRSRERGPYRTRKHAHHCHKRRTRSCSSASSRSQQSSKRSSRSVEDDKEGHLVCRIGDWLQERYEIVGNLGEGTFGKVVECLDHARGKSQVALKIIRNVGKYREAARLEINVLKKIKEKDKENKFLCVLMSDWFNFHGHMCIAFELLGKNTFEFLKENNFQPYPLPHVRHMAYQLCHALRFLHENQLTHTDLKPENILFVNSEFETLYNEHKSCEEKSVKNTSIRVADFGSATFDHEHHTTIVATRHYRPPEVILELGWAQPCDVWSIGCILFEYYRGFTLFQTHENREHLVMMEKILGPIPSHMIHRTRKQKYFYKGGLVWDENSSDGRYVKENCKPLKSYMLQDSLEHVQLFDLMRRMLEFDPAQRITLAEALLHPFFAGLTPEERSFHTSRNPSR
Assay [2] concerns the target Dual specificity tyrosine-phosphorylation-regulated kinase 1A (Homo sapiens) (UniProt Q13627). As to conditions: at 0.1 µM.
For assay [3] the target is unchanged. Particulars: at 1 µM.
In assay [4] the target is Dual specificity tyrosine-phosphorylation-regulated kinase 1B (Homo sapiens) (UniProt Q9Y463). Particulars: at 0.1 µM.
Dual specificity tyrosine-phosphorylation-regulated kinase 1B (Homo sapiens), sequence (Q9Y463 whole entry, looked up): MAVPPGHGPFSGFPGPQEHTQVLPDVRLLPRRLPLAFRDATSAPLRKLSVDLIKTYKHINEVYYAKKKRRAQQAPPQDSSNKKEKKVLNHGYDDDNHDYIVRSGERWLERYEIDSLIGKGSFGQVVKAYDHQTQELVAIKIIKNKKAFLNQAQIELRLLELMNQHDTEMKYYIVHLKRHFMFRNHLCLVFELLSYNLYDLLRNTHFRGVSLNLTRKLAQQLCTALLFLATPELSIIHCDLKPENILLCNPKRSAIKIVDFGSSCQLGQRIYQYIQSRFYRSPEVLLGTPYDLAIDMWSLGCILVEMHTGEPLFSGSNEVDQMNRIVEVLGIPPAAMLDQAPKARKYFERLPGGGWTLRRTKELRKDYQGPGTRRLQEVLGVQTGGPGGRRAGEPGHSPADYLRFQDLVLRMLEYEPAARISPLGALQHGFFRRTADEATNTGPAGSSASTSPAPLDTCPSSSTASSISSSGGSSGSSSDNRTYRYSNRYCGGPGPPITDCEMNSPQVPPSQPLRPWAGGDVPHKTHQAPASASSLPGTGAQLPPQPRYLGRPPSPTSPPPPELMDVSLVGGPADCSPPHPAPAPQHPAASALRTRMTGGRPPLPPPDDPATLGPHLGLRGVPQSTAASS
Assay [5] has the same target. As to conditions: at 1 µM.
Assay [6] has as its target T1, Dual specificity tyrosine-phosphorylation-regulated kinase 2 (Homo sapiens) (UniProt Q92630).
T1 sequence (whole entry): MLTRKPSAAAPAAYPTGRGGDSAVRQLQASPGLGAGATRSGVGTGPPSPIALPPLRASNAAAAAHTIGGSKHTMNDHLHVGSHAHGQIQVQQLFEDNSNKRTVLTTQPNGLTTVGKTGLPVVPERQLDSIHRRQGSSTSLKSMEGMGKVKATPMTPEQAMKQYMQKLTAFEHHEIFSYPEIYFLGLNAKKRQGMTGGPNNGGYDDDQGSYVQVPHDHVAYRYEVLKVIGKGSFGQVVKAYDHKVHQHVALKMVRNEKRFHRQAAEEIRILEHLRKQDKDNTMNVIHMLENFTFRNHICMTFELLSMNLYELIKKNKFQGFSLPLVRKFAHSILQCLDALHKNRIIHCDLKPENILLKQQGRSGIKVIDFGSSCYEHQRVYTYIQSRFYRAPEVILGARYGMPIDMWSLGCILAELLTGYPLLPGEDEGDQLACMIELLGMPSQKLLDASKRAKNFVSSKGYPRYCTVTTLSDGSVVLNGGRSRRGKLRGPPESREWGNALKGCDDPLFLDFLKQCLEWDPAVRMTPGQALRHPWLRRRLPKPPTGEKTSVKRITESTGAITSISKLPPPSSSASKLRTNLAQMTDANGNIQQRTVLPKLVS
Particulars: at 0.1 µM.

In assay [7] the target is T1, Dual specificity tyrosine-phosphorylation-regulated kinase 2 (Homo sapiens). Particulars: at 1 µM.
Assay [8] has as its target Glycogen synthase kinase-3 alpha (Homo sapiens) (UniProt P49840). As to conditions: at 0.1 µM.
The target is the same in assay [9]. Particulars: at 1 µM.
Assay [10] concerns the target Glycogen synthase kinase-3 beta (Homo sapiens) (UniProt P49841). As to conditions: at 0.1 µM.
Assay [11] has the same target. Particulars: at 1 µM.
The target in assay [12] is Homeodomain-interacting protein kinase 1 (Homo sapiens) (UniProt Q86Z02). Particulars: at 0.1 µM.
Homeodomain-interacting protein kinase 1 (Homo sapiens), sequence (Q86Z02 whole entry, looked up): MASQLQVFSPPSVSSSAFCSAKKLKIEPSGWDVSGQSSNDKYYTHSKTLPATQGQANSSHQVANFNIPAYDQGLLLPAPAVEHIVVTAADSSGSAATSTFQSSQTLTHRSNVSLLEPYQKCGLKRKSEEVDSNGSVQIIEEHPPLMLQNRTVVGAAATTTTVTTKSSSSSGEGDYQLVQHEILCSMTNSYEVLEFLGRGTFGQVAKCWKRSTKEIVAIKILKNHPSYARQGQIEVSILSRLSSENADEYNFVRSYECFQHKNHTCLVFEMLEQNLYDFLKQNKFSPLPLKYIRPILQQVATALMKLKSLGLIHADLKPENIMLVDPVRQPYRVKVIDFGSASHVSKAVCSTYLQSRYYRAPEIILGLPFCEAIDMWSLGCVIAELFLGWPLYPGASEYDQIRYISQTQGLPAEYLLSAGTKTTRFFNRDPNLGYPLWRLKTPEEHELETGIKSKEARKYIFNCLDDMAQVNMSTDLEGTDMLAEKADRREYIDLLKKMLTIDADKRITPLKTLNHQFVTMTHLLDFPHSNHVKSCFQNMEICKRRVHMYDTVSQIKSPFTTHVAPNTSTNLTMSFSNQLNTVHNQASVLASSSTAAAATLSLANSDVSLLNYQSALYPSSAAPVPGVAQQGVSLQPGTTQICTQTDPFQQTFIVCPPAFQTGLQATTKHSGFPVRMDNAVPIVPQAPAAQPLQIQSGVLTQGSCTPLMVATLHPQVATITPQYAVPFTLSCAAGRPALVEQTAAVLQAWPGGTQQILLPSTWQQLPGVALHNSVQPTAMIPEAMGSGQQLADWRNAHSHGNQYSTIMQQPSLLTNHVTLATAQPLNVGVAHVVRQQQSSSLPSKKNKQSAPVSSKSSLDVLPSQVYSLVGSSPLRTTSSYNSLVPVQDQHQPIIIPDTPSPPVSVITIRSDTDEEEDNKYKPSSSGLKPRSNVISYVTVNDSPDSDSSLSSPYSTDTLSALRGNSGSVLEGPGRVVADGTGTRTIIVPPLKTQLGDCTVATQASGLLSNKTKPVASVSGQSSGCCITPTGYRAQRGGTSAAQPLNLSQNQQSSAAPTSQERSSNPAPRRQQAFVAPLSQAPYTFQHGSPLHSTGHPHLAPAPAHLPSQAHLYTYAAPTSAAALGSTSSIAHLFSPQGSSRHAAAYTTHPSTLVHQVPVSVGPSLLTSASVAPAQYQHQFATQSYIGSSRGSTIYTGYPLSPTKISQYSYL
For assay [13] the target is unchanged. As to conditions: at 1 µM.
Assay [14] concerns the target T2, Homeodomain-interacting protein kinase 4 (Homo sapiens) (UniProt Q8NE63).
T2 sequence (whole entry): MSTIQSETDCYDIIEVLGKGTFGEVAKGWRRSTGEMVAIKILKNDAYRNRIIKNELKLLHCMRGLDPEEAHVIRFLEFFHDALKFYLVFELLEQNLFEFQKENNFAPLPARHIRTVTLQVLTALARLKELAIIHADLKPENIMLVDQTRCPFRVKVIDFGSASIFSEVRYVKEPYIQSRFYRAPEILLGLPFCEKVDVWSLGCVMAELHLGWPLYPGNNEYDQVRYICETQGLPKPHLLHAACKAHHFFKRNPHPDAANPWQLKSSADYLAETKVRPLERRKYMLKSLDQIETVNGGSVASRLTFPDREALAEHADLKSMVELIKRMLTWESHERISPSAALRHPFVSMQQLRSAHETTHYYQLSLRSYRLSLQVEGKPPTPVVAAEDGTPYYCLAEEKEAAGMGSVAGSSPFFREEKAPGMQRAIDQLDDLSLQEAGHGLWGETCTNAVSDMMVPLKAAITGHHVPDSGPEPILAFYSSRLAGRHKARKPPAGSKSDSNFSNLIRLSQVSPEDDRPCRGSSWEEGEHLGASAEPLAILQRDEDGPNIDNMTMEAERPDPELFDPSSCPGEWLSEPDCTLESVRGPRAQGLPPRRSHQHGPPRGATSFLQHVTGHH
Particulars: at 0.1 µM.

For assay [15], the target named is T2, Homeodomain-interacting protein kinase 4 (Homo sapiens). As to conditions: at 1 µM.
The target in assay [16] is Mitogen-activated protein kinase 9 (Homo sapiens) (UniProt P45984). Particulars: at 0.1 µM.
Mitogen-activated protein kinase 9 (Homo sapiens), sequence (P45984 whole entry, looked up): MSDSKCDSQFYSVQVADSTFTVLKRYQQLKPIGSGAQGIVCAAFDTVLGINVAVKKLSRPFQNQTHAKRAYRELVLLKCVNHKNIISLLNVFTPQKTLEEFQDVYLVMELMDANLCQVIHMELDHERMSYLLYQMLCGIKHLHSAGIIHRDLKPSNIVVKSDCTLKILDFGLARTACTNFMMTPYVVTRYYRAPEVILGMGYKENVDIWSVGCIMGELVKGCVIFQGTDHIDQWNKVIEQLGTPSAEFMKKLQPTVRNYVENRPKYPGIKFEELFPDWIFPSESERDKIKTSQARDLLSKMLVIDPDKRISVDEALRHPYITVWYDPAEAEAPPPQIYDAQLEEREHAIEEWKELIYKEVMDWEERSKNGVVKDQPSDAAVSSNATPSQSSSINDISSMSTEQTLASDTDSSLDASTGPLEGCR
The target is the same in assay [17]. Particulars: at 1 µM.
Assay [18] deals with Mitogen-activated protein kinase 1 (Homo sapiens) (UniProt P28482). Particulars: at 0.1 µM.
Mitogen-activated protein kinase 1 (Homo sapiens), sequence (P28482 whole entry): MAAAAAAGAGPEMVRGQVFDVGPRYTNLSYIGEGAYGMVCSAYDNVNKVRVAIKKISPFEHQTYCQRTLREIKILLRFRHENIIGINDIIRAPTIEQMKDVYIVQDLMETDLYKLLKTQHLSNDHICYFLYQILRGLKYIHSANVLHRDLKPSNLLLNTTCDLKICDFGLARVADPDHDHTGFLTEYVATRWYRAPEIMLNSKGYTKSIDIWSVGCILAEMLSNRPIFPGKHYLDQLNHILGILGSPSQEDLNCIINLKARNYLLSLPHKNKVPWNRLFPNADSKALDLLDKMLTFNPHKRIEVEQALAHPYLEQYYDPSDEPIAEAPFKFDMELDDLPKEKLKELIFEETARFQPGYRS
Assay [19] has the same target. Particulars: at 1 µM.
Assay [20] concerns the target Mitogen-activated protein kinase 3 (Homo sapiens) (UniProt P27361). As to conditions: at 0.1 µM.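 Further: each value is a mean inhibition figure.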

Glycogen synthase kinase-3 alpha (Homo sapiens), sequence (P49840 2-483 limits assumed): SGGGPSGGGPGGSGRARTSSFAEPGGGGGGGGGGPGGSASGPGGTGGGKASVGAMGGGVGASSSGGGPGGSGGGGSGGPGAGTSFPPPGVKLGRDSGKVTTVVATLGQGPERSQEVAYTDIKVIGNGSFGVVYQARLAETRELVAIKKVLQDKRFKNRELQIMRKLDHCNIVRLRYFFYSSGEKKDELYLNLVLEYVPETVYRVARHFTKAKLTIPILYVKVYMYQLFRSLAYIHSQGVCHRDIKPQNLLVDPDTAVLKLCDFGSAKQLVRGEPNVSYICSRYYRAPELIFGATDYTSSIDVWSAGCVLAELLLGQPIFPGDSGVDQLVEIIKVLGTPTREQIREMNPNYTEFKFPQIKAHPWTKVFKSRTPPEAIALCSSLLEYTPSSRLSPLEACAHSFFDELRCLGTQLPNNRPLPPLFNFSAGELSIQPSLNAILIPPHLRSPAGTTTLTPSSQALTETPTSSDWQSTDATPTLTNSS
Mitogen-activated protein kinase 3 (Homo sapiens), sequence (P27361 whole entry): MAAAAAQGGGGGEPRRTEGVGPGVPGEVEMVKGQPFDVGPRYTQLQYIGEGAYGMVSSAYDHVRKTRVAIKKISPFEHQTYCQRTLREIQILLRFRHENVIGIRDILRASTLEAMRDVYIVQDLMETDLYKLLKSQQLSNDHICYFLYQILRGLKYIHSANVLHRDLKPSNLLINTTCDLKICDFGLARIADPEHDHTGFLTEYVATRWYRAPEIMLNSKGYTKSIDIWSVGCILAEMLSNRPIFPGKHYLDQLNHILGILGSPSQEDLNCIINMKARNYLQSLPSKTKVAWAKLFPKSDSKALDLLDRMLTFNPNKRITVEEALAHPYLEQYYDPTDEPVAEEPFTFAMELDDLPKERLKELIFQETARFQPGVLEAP
Glycogen synthase kinase-3 beta (Homo sapiens), sequence (P49841 whole entry, looked up): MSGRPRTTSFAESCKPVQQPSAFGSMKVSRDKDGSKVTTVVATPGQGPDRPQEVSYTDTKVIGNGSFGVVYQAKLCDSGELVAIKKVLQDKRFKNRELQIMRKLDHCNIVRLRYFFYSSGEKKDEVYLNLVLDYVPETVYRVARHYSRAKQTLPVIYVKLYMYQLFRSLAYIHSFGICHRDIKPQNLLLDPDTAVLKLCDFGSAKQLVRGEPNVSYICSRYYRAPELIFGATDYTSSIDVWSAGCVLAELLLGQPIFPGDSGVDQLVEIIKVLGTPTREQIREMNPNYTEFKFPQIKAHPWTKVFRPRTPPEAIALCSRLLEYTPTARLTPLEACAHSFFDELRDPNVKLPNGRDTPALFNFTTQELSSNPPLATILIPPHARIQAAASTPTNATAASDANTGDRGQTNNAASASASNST

With `Cc1nnc(-c2cccc(-c3ccc(C(=O)NCC4CC4)cc3)c2)o1`, the inhibition in [1] stood at 2.8%; in [2] it was 3%; in assay [3], 6.39%; in [4] it was 0.21%; in assay [5] it was 1.06%; in [6], 3.15%. Moreover, the inhibition in assay [7] was found to be 5.04%; in assay [8] it was 4.33%; in [9] it was 14.8%; in [10] it was 3.05%; in assay [11], 11.6%; in assay [12], 4.5%. The inhibition in [13] is 4.32%; in assay [14], 2.08%; in assay [15], -0.47%; in assay [16], 3.54%; in [17] it was 6.68%; in [18] it was 2.73%. Also, the inhibition is 5.62% in assay [19] and 5.36% in [20].

In the case of `Nc1ncnc2occ(-c3ccc(NC(=O)Nc4cc(C(F)(F)F)ccc4F)cc3)c12`, the inhibition was 2.26% and 0.21% in assay [1]; 1.15% and 1.58% in assay [2]; 4.22% and 0.86% in assay [3]; 1.3% and 0.83% in assay [4]; 2.57% and 1.79% in assay [5]; 2.49% and -1.01% in assay [6]. For the same compound, the inhibition in assay [7] was 3.45% and -1.47%; in assay [8], 7.6% and 1.13%; in [9] it was 17.5% and 6.32%; in assay [10] it was 7.23% and 1.21%; in assay [11], 17% and 5.38%; in [12], 5.43% and -2.68%. The inhibition was 37.4% and 21.6% in [13]; 60.9% and 51.1% in assay [14]; 78.3% and 77.3% in assay [15]; 4.06% and -9.27% in [16]; 21.3% and 4.35% in [17]; 1.97% and -3.05% in assay [18]. The inhibition in [19] was 1.72% and -1.67%; in assay [20], 0.93% and 0.1%.

Turning to `CS(=O)(=O)CCNCc1ccoc1-c1ccc2ncnc(Nc3ccc(OCc4ccccc4)cc3)c2c1`, the inhibition in [1] is -0.94%; in [2], 1.18%; in [3], 2.26%; in assay [4] it was -1.48%; in assay [5], -0.06%; in assay [6], 0.79%. Besides, the inhibition in assay [7] was -1.66%; in assay [8], 4.65%; in [9] it was 5.47%; in assay [10] it was 2.8%; in assay [11], 4.28%; in assay [12], -3.84%. For the same compound, the inhibition in [13] came out at 0.14%; in [14] it was 0.57%; in assay [15], 2.87%; in [16], 1.1%; in assay [17] it was 1.84%; in assay [18] it was 0.72%. Moreover, the inhibition was found to be 2.14% in assay [19] and 0.52% in [20].

For `Nc1nonc1-c1nc2cnccc2n1C1CC1`, the inhibition in [1] is 2.54% and -2.2%; in assay [2], 22% and 20.1%; in [3], 65.5% and 61.9%; in assay [4], 13.7% and 10.7%; in assay [5], 55.7% and 52.9%; in assay [6] it was 4.16% and 3.22%. Besides, the inhibition in assay [7] is 19.6% and 19.7%; in assay [8] it was 25% and 21.2%; in assay [9] it was 70.2% and 63.7%; in [10], 21.5% and 17.6%; in assay [11] it was 68.1% and 62.1%; in assay [12], 0.55% and 0.39%. Moreover, the inhibition in assay [13] was 17.3% and 12.3%; in assay [14], 3.8% and -0.76%; in assay [15], 11.1% and 7.82%; in [16], 3.59% and 0.44%; in [17] it was 6.52% and 2.72%; in assay [18], 3.14% and 2.36%. The inhibition in assay [19] was 7.51% and 3.94%; in assay [20] it was 4.9% and 2.96%.

For `CCOc1ccc2c(-c3ccnc(Nc4cc(OC)cc(C(F)(F)F)c4)n3)cnn2n1`, the inhibition in assay [1] was determined as 21.8%; in assay [2], 5.33%; in assay [3] it was 21.6%; in assay [4], 8.29%; in assay [5], 38.8%; in [6], 1.12%. The inhibition in assay [7] is 5.62%; in assay [8], 9.42%; in assay [9] it was 30.3%; in [10] it was 9.12%; in assay [11] it was 28%; in assay [12], 20.1%. Besides, the inhibition in assay [13] is 61.9%; in [14], 4.81%; in assay [15], 24.3%; in assay [16] it was 1.36%; in [17], 5.36%; in assay [18] it was 0.19%. Moreover, the figures for the inhibition in assay [19] and in assay [20] were 0.63% and 0.36%, respectively.

Consider `COc1cc(Nc2ncc(-c3ccccc3)o2)cc(OC)c1`, for which the inhibition in assay [1] was 1.09%; in [2] it was 3.59%; in [3], 6.1%; in assay [4], -8.51%; in assay [5], 0.86%; in [6], 2.09%. The inhibition is 1.69% in assay [7]; 3.75% in [8]; 14.6% in assay [9]; 2.47% in [10]; 11.5% in assay [11]; 1.55% in assay [12]. The inhibition in assay [13] amounted to 17.1%; in assay [14], 2.58%; in assay [15], 12.5%; in assay [16], 3.25%; in assay [17], 3.23%; in assay [18], 10.2%. The inhibition turned out to be 6.06% in [19] and 5.39% in assay [20].

On to `CCN1CCC(C(=O)Nc2n[nH]c3nnc(-c4cccc(F)c4F)cc23)CC1`, for which the inhibition in [1] was 0.77%; in assay [2] it was 14.4%; in assay [3], 61%; in [4] it was 12.9%; in [5], 54.3%; in assay [6], -0.03%. The inhibition in [7] was 2.26%; in assay [8], 85.3%; in assay [9] it was 89.9%; in [10] it was 80.9%; in [11], 88.7%; in [12] it was -1.08%. Moreover, the inhibition in assay [13] is 2.33%; in [14] it was 0.85%; in [15], 4.09%; in assay [16], -0.81%; in [17], 1.88%; in assay [18], -0.1%. Moreover, the inhibition in assay [19] was 0.83%; in assay [20], -2.77%.

In the case of `CS(=O)(=O)CCNCc1ccc(-c2ccc3ncnc(Nc4ccc(OCc5cccc(C(F)(F)F)c5)cc4)c3c2)o1`, the inhibition was 1.18% in assay [1]; 2.76% in assay [2]; 5.29% in assay [3]; -0.58% in [4]; 1.03% in assay [5]; 3.45% in assay [6]. The inhibition was 6.22% in assay [7]; 2.81% in [8]; 1.39% in assay [9]; 1.65% in [10]; 3.05% in [11]; -0.56% in [12]. The inhibition in [13] stood at 2.78%; in [14] it was 0.9%; in assay [15] it was 7.06%; in [16], 3.75%; in [17], 7.64%; in [18] it was 5.63%. The inhibition in assay [19] was 5.84%; in assay [20] it was 4.22%.

In the case of `CC1=C(C(=O)Nc2ccc3[nH]nc(C)c3c2)C(c2ccc(C(F)(F)F)cc2)CC(=O)N1` (stereo not given), the inhibition came out at 14.1% in [1]; 2.93% in [2]; 7.46% in assay [3]; 1.73% in [4]; 4.23% in assay [5]; 2.28% in assay [6]. Moreover, the inhibition in assay [7] is 3.97%; in assay [8], 6.5%; in assay [9], 10.8%; in assay [10], 6.08%; in [11] it was 10.3%; in [12], 3.11%. Moreover, the inhibition in assay [13] was found to be 7.43%; in assay [14] it was 3.59%; in assay [15] it was 7.18%; in assay [16], 2.4%; in assay [17], 3.81%; in [18], 6.06%. The values for the inhibition in [19] and in assay [20] were 35.1% and 3.88%, respectively.
